Results as given in PubChem BioAssay AID576 (NMMLSC, 2007).
Screen size: about 24,000 compounds; about 150 (0.62%) were called active.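 The calls were made as follows: active = fluorescence ratio above 2.44, which is 1 plus 3 SD of all ratios; inconclusive = signal too bright to measure linearly, ratio around 10 or more; inactive = fluorescence ratio below 2.44.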 The entries come from a sample that favours actives as a whole.

Assay: intrinsic compound fluorescence with Jurkat cells – cell-based, flow cytometry, artefact control for VLA-4 allosteric ligand project, primary screen (AID 576);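 also: green fluorescence of cells measured with 488 nm excitation and 530 nm emission; tested at 10 µM compound in the well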
Details: compound autofluorescence, stronger effect = higher value, 1 = vehicle-only cell background

SMILES	fluorescence ratio
CCCC(=O)NC(C)C(c1cccs1)N1CCN(c2ccccc2)CC1 (centres undefined)	1.12 (inactive)
CC(C)C(=O)Nc1c(C(=O)c2ccc(F)cc2)oc2ccccc12	0.99 (inactive)
O=C(O)CCN1C(=O)CC2(CCCCC2)C1=O	1 (inactive)
CCOC(=O)N1CCN(S(=O)(=O)c2cc3c(cc2C)NC(=O)CO3)CC1	1.09 (inactive)
COc1ccc(C2CC(c3ccccc3)Nc3ncnn32)cc1 (centres undefined)	1.19 (inactive)
CCOC(=O)C1CCN(C(=O)C2CCN(S(=O)(=O)N3CCCC3)CC2)CC1	0.96 (inactive)
O=C(NCc1ccco1)C1CCCN(S(=O)(=O)c2cccc3nonc23)C1 (centres undefined)	1.11 (inactive)
O=C(CC1Oc2ccccc2NC1=O)NCCCN1CCN(Cc2ccccc2)CC1 (centres undefined)	1.05 (inactive)
O=C(NCCN1C(=O)C2C3C=CC(C3)C2C1=O)Nc1ccccn1 (centres undefined)	0.86 (inactive)
COC(=O)Cn1cc(C(=O)c2cccs2)c2ccccc21	0.93 (inactive)
Cc1c(C(=O)Nc2ccccc2Cl)oc2ccc(S(=O)(=O)N3CCC4(CC3)OCCO4)cc12	0.97 (inactive)
O=C(NCc1ccc2c(c1)OCO2)c1cc2c(s1)CS(=O)(=O)C2	1.08 (inactive)
CC1CSc2nnc(CCc3ccccc3)n21 (centres undefined)	1 (inactive)
Cc1nc(N2CCN(c3ncccn3)CC2)c2oc3ccccc3c2n1	1.15 (inactive)
Cc1ccc(-c2ccc(=O)n(CC(=O)NCCCN3CCCCC3)n2)cc1	1.06 (inactive)
CCN1CCCC1CNC(=O)Cn1cnc2ccc(S(=O)(=O)N3CCC(C)CC3)cc2c1=O (centres undefined)	1.05 (inactive)
CC(Sc1sc(=S)sc1SC(C)C(=O)O)C(=O)O (centres undefined)	0.93 (inactive)
CCOC(=O)C1CCN(C(=O)C2CCN(S(=O)(=O)CC)CC2)CC1	1.02 (inactive)
COc1cc(-n2c(C)nc3cc(C(=O)NCc4ccco4)ccc32)cc(OC)c1OC	1.05 (inactive)
CCC(=O)N1CCc2cc(S(=O)(=O)NC(C(=O)N3CCc4ccccc4C3)C(C)C)ccc21 (centres undefined)	0.97 (inactive)
O=C(CN1CCN(c2ccccc2F)CC1)c1ccc2c(c1)OCO2	1.02 (inactive)
COc1ccc(C(CC(=O)O)NC(=O)Cc2ccccc2)cc1 (centres undefined)	0.92 (inactive)
Cc1cc(C)c2c(n1)nn1c(N3CCN(c4cccc(Cl)c4)CC3)cc(C)nc21	1.1 (inactive)
Cc1c(C(=O)N2CC(C)OC(C)C2)sc2nc(-c3ccccc3)cn12 (centres undefined)	1.33 (inactive)
COc1ccccc1N1CCN(Cc2nnnn2CCc2ccccc2)CC1	0.99 (inactive)

SMILES	fluorescence ratio
COc1cccc(NC(=O)C2CCCN2C(=O)OCc2ccccc2)c1 (centres undefined)	1.04 (inactive)
O=c1[nH][nH]c(=O)c2cc(N3CCCC3)ccc12	1.01 (inactive)
CCC(=O)N1c2ccc(S(=O)(=O)CCC(=O)N3CCN(c4ccccc4)CC3)cc2CC1C (centres undefined)	1.09 (inactive)
O=C(c1ccco1)N1CCN(C(=O)C2CC(c3ccc(F)cc3)=NO2)CC1 (centres undefined)	1.01 (inactive)
COc1ccccc1-n1cnc2cc(C(=O)NCC3CCCO3)ccc21 (centres undefined)	1.03 (inactive)
O=C(O)CSCNC(=O)CC12CC3CC(CC(C3)C1)C2	0.77 (inactive)
Cc1nc2sc(C(c3ccco3)N3CCC4(CC3)OCCO4)c(O)n2n1 (centres undefined)	1.05 (inactive)
CCOC(=O)CSc1nnc(CNC(=O)c2ccco2)n1-c1ccc(F)cc1	1 (inactive)
CCN1CCN(c2ncnc3c2oc2nc(C)c4c(c23)CC(C)(C)OC4)CC1	0.92 (inactive)
Cc1cc(NS(=O)(=O)c2ccccc2)no1	0.95 (inactive)
CCCCN(C)Cc1c(C)[nH]c2ccc(Cl)cc2c1=O	1.01 (inactive)
CC(=O)c1c(C)[nH]c(C(=O)NCCCN2CCCC2)c1C	0.97 (inactive)
COCc1[nH]nc2c1C(C1C=CCCC1)C(C#N)=C(N)O2 (centres undefined)	1.09 (inactive)
Nc1nonc1-c1nc2ccccc2n1CCC(=O)O	1.57 (inactive)
CCOC(=O)CSc1nnc(CNC(=O)c2cccs2)n1-c1ccccc1	1.06 (inactive)
CC1CCCC(N2CCN(C(=O)c3ccc(F)cc3)CC2)C1 (centres undefined)	0.93 (inactive)
CC(C)(C)NC(=O)Cn1nnc(-c2ccccc2Cl)n1	3.61 (active)
CCOc1nc(OCC)nc(-n2cc(-c3ccccc3)nn2)n1	1.08 (inactive)
CNC(=O)c1ccc2nc(NC(C)=O)sc2c1	1.01 (inactive)
CC(=O)Nc1nonc1-c1nc2ccccc2n1Cc1ccccn1	1.24 (inactive)
O=C(Cn1cc2c(n1)CCCCC2)NCCN1CCOCC1	0.97 (inactive)
CCn1c(SCC(=O)Nc2ccccc2F)nc2c(c1=O)SC(C)C2 (centres undefined)	0.98 (inactive)
CC(=O)c1c(C)c[nH]c1C	1.09 (inactive)
CCn1c(CSc2ncccn2)nnc1SCC(=O)N1c2ccccc2CC1C (centres undefined)	1 (inactive)
COCCn1c(-c2ccc(OC)c(OC)c2)nc2ccccc21	1.05 (inactive)

SMILES	fluorescence ratio
N#CC1=C(N)Oc2cc(O)ccc2C1C1CCCCC1 (centres undefined)	1.18 (inactive)
COCCOC(=O)C1=C(C)N=c2s/c(=C\c3cccs3)c(=O)n2C1c1cccs1 (centres undefined)	1.11 (inactive)
O=C(CN1C(=O)C2C3C=CC(C3)C2C1=O)NCCc1ccccc1Cl (centres undefined)	1.19 (inactive)
CC(C)OCCCNC(=O)C1CC(=O)N(C2CCCCCCC2)C1 (centres undefined)	0.98 (inactive)
O=C(NCc1ccco1)c1cccn2c(=O)c3cc(Br)ccc3nc12	1 (inactive)
Cc1ccccc1CSc1nnc(Cn2c(=O)sc3ccccc32)n1C	0.88 (inactive)
CCOC(=O)Cn1c(=O)oc2cc(S(=O)(=O)NCC3CCCO3)ccc21 (centres undefined)	1.88 (inactive)
COc1ccc(C2CC(c3ccc(Cl)cc3Cl)Nc3nc(N)nn32)cc1OC (centres undefined)	1.06 (inactive)
c1cc(-c2nn[nH]n2)ccc1CN1CCCCC1	1.02 (inactive)
Cc1noc(C)c1S(=O)(=O)NCCc1ccc(S(N)(=O)=O)cc1	1.07 (inactive)
CCOc1cc2[nH]c(=O)n(CCC(=O)NCc3ccc(OC)cc3)c(=O)c2cc1OCC	0.94 (inactive)
CC(=O)Nc1ccc(S(=O)(=O)Nc2nc3n(n2)C(c2ccccc2)CC(=O)N3)cc1 (centres undefined)	1.06 (inactive)
CCOc1ccc(-n2c(SC(C)C(=O)OC)nc3c(c2=O)SCC3)cc1 (centres undefined)	1.09 (inactive)
Cc1occc1C(=O)Nc1nnc(C2CCCCC2)s1	0.94 (inactive)
COc1ccccc1CNC(=O)Cn1cc2c(n1)CCCC2	1.04 (inactive)
CC1(C)Oc2ccc3ccc(=O)oc3c2/C(=C/NCCO)C1=O	1.15 (inactive)
Cn1cccc1C1(C(F)(F)F)NCCNC1=O (centres undefined)	1.07 (inactive)
Cn1nnnc1SCc1cc(=O)[nH]c2ccccc12	1.06 (inactive)
CC(=O)Nc1ccc(NS(=O)(=O)c2cc(C)sc2C)cc1	2.14 (inactive)
CCOc1ccccc1NC(=O)C1CCN(S(=O)(=O)c2c(C)nn(C)c2C)CC1	1.02 (inactive)
CC(=O)N1C(=O)C2(Nc3ccccc3N2)c2ccccc21	1.04 (inactive)
Cc1noc(C)c1CSc1nc2cc(S(=O)(=O)N3CCOCC3)ccc2o1	1.05 (inactive)
CC1CCN(Cc2nc3c(c(=O)n(C)c(=O)n3C)n2Cc2cccc3ccccc23)CC1	1.06 (inactive)
Cc1cccn2c(=O)c3cc(C(=O)N4COCC4(C)C)n(C)c3nc12	1.08 (inactive)
N#CCCn1ncc2ccccc21	0.9 (inactive)

SMILES	fluorescence ratio
COc1ccc(OC)c(C(=O)c2ccc(C(=O)O)cc2)c1	0.99 (inactive)
O=C(c1cnn2ccccc12)N1CCc2ccccc21	0.92 (inactive)
CC1=C(C)CC2C(=O)N(c3cccc4ccccc34)C(=O)C2C1 (centres undefined)	1.06 (inactive)
N#Cc1ccc(COC(=O)Cn2nnc(-c3ccccc3)n2)cc1	1.04 (inactive)
O=C(O)C1CCN(S(=O)(=O)N2CCOCC2)CC1	1 (inactive)
Cn1c(=O)n(C)c2cc(CNc3ccc(N4CCOCC4)c(C(=O)O)c3)ccc21	0.99 (inactive)
Cc1cc(NC(=O)CSCc2nc(-c3cccc(Cl)c3)oc2C)no1	1.07 (inactive)
CCOc1ccc(N(CC(=O)OC)S(=O)(=O)c2c(C)noc2C)cc1	1.04 (inactive)
Cc1cc(NC(=O)CN2CCC(O)(c3cccc(F)c3)CC2)no1	1.02 (inactive)
CCOc1ccc(-c2nnc3ccc(SC)nn23)cc1	0.96 (inactive)
CCOC(=O)N1CCC(NC(=O)COc2cc(=O)n(C)c3ccccc23)CC1	0.98 (inactive)
ON=C1/C(=N\O)CC2(C/C1=N/O)OCCO2	1.11 (inactive)
Cc1ccc(S(=O)(=O)NCc2csc(C)n2)c(C)c1	0.95 (inactive)
Cc1ccc(NC(=O)NCC(c2cccnc2)N2CCOCC2)cc1 (centres undefined)	0.96 (inactive)
CCOC(=O)C1CCCN(C(=O)C2CCN(c3nnc(-n4cccc4)s3)CC2)C1 (centres undefined)	1.06 (inactive)
Cc1cccc(NC(=O)C2CCN(S(=O)(=O)c3cccc4cccnc34)CC2)c1	1.03 (inactive)
COc1ccc(N2C(=O)CCC(C(=O)Nc3ccccn3)C2c2ccc(OC)c(OC)c2)cc1 (centres undefined)	1.01 (inactive)
CCOC(=O)C1CCCN(C(=O)c2sc3nc(C)nc(N4CCOCC4)c3c2C)C1 (centres undefined)	1.03 (inactive)
CSc1ccc(S(=O)(=O)Nc2cccc(F)c2)cc1	0.98 (inactive)
O=C(CN1CCOc2ccccc21)N1CCC(Cc2ccccc2)CC1	1.07 (inactive)
COC(=O)C1=C(C)Nc2ncnn2C1c1ccco1 (centres undefined)	1.02 (inactive)
CCC(C)n1[nH]c(=O)c2c(C)cc(C)nc21 (centres undefined)	1.05 (inactive)
Cc1cc(=O)n2nc(N3CCCC(C(=O)N4CCN(C)CC4)C3)sc2n1 (centres undefined)	1.07 (inactive)
Cc1cccc(N2CCN(S(=O)(=O)c3ccc4c(c3)c(=O)n(C)c(=O)n4C)CC2C)c1 (centres undefined)	1.11 (inactive)
